This is an account of results in PubChem BioAssay AID436 (Emory University Molecular Libraries Screening Center, 2006).

Hit rate of the full screen: of about 72,000 compounds, about 350 (0.49%) were called active.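 Rule for the calls: active = activity remaining at or below 50% of control, provided the compound also passes the data quality filters; inactive = the rest, including low values that fail the filters.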 Only a selection was taken, and actives are over-represented in it overall.

The target of the experiment is Ubiquitin carboxyl-terminal hydrolase BAP1 (Homo sapiens) (UniProt Q92560). In words: BAP1 ubiquitin hydrolase activity blockers – biochemical, Ub-AMC fluorescence, kinetic, primary screen (AID 436).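 Note: 100% = DMSO wells rate and 0% = substrate alone blank rate.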 The conditions noted are these: recombinant BAP1, Ub-AMC hydrolysis fluorescence kinetic; at 20 µM; stronger effect = lower value.
Chain of Ubiquitin carboxyl-terminal hydrolase BAP1 (Homo sapiens) (Q92560 whole entry, looked up): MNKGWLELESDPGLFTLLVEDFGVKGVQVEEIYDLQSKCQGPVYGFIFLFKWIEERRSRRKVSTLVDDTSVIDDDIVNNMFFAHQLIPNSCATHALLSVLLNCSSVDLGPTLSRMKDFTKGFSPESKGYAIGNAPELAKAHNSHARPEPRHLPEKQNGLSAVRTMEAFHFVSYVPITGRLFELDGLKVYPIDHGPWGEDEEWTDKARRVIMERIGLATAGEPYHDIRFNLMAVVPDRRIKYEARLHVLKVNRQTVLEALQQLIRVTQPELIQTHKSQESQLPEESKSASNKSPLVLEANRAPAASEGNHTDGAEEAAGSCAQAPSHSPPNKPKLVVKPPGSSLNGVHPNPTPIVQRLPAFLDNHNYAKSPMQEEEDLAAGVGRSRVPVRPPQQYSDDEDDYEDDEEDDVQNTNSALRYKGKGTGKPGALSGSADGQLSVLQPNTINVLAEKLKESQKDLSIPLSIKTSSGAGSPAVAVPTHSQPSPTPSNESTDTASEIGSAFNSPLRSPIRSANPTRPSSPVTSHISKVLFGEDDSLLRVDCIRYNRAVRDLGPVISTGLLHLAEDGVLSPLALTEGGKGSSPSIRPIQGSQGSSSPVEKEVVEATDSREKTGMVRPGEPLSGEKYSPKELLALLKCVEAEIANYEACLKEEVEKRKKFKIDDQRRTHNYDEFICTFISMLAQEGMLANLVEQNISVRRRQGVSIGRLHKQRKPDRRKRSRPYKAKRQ
Consider `CCCCCn1c(=O)c(C(=O)NCc2ccccn2)c(O)c2ccccc21`, for which the activity remaining (% of control) was 39.6% (active). Regarding `Cc1ccc(Cn2c(C)c3cnn(CC(=O)N4CCC5(CC4)OCCO5)c(=O)c3c2C)cc1`, the activity remaining (% of control) is 105% (inactive). For `O=C1c2ccccc2C(=O)N1Cc1nc2ccccc2c(=O)n1-c1nccs1`, the activity remaining (% of control) is 84.5% (inactive). `COc1ccccc1OC(=O)c1ccc(C)c(S(=O)(=O)N2CCOCC2)c1`: the activity remaining (% of control) is 104% (inactive). In the case of `C=CCN1CCC2(C)c3cc(O)ccc3CC1[C@@H]2C` (stereo partly drawn), the activity remaining (% of control) was 96.1% (inactive). The same measure for `CC(=O)c1c(O)c(C)c(O)c(Cc2c(O)c3c(c(C(=O)/C=C/c4ccccc4)c2O)OC(C)(C)C=C3)c1O`: 14.8% (active).

Take `O=C(O)C1C2CCC(O2)C1C(=O)O` (stereo not drawn): the activity remaining (% of control) is 97.4% (inactive). With `CCCCC[n+]1ccc(-c2cc[n+](CCCCC)cc2)cc1`, the activity remaining (% of control) is 101% (inactive).
